Assay results: PubChem BioAssay (Tox21)
Results filed as inconclusive are left out. Activity calls are given as the source filed them. Unless noted, calls follow the shape of the dose curve; as a rule, active = well fitted curve in the direction sought with a large enough effect in the repeat runs; inconclusive = weak or mixed curves; inactive = no such curve, though single readings can be large; an effect the other way counts as inactive or inconclusive.

What was measured:
[1] = qHTS assay to identify small molecule agonists of the vitamin D receptor (VDR) signaling pathway - cell viability counter screen (AID 743224); details: VDR-bla HEK293T viability, CellTiter-Glo luminescence, 16 h; series mostly up to 62.6 µM; also: nearly all actives have a fitted effect of over 50% in size; also: potency is read from the fitted curve at half-maximal effect
Procedure, shortened: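 Cytotoxicity counter screen: VDR-bla cells, 16 h compound exposure at 37C, 5% CO2; CellTiter-Glo luminescence, 30 min RT, same wells as bla read.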

[2] = qHTS assay to identify small molecule antagonists of the vitamin D receptor (VDR) signaling pathway - cell viability counter screen (AID 743225); details: VDR-bla HEK293T viability, CellTiter-Glo luminescence, 16 h; series mostly up to 61 µM; also: nearly all actives have a fitted effect of over 50% in size; also: potency is read from the fitted curve at half-maximal effect
Procedure, shortened: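 In this counter screen, VDR-bla HEK 293T cells receive test compound plus 3 nM final calcitriol for 16 h at 37C. Room-temperature steps of 2 h with the beta-lactamase substrate, then 30 min with CellTiter-Glo, precede the luminescence read.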

[3] = qHTS assay to identify small molecule agonists of the NFkB signaling pathway - cell viability counter screen (AID 1159515; calls by dose curve; also: nearly all actives have a fitted effect of over 55% in size; also: potency is read from the fitted curve at half-maximal effect); details: NFkB-bla ME-180 viability, CellTiter-Glo luminescence, 5 h; series mostly up to 61 µM
Procedure, shortened: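 ME-180 NFkB-bla cells, 2,000/well; overnight attach; compound 5 hr, 37 C/5% CO2; LiveBLAzer substrate 1.5 hr RT; then CellTiter-Glo in same wells, 30 min RT, luminescence read.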

[4] = qHTS assay to identify small molecule agonists of the endoplasmic reticulum stress response signaling pathway (AID 1159516; active = well fitted activation curve with a large enough effect in the signal ratio in the repeat runs, not every such curve was filed as active; the % refers to the signal ratio; also: potency is read from the fitted curve at half-maximal effect); details: ESRE-bla HeLa, ER stress beta-lactamase reporter, 5 h; series mostly up to 61 µM
Procedure, shortened: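 HeLa ESRE-bla reporter line; cpd 5 h, 37 C/5% CO2; LiveBLAzer B/G FRET substrate 2 h RT; ex 405, em 460/530 nm.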

[5] = qHTS assay to identify small molecule agonists of the endoplasmic reticulum stress response signaling pathway - cell viability counter screen (AID 1159517; calls by dose curve;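 also: HeLa cells carrying an ER stress response element beta-lactamase reporter; nearly all actives have a fitted effect of over 50% in size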); details: ESRE-bla HeLa viability, CellTiter-Glo luminescence, 5 h; series mostly up to 61 µM
Procedure, shortened: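 After overnight attachment, ESRE-bla HeLa cells were treated with Tox21 library compounds for 5 hr. CellTiter-Glo luminescence, read 30 min post-addition at room temperature, reported viability.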

[6] = qHTS assay to identify small molecule antagonists of the retinoid-related orphan receptor gamma (ROR-gamma) signaling pathway - cell viability counter screen (AID 1159520); details: Tet-on RORgamma CHO cells viability, ATP luminescence, 16 h; series mostly up to 92.4 µM; also: nearly all actives have a fitted effect of over 50% in size; also: potency is read from the fitted curve at half-maximal effect
Procedure, shortened: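 Cytotoxicity was read from cellular ATP (CellTiter-Glo luminescence) after 16 hr at 37 C with 1 uM doxycycline induction. The inducer was added 2 hr after compound transfer to Tet-on ROR gamma CHO cells.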

[7] = molecular target: Nuclear receptor ROR-gamma (Homo sapiens) (UniProt P51449); experiment: qHTS assay to identify small molecule antagonists of the retinoid-related orphan receptor gamma (ROR-gamma) signaling pathway (AID 1159521; also: nearly all actives have a fitted effect of over 50% in size; also: potency is read from the fitted curve at half-maximal effect); details: Tet-on RORgamma CHO cells, RORE-luciferase, 16 h; series mostly up to 92.4 µM
Procedure, shortened: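 Screening format: cell-based luciferase reporter in CHO cells with doxycycline-inducible RORγ. Compound pre-exposure lasts 2 h, doxycycline is 1 uM final, induction runs 16 h at 37 C, and ONE-Glo luminescence is read.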

[8] = qHTS assay to identify small molecule agonists of the AP-1 signaling pathway - cell viability counter screen (AID 1159525; calls by dose curve; also: nearly all actives have a fitted effect of over 55% in size; also: potency is read from the fitted curve at half-maximal effect); details: ME-180 AP-1-bla cells viability, ATP luminescence, 5 h; series mostly up to 76.8 µM
Procedure, shortened: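 Intracellular ATP by Cell Titer Glo luminescence (30 min, RT) in the same ME-180 AP-1-bla wells after the 5 h compound exposure at 37 °C. Normalised to tetra n-octyl ammonium bromide and DMSO controls.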

[9] = qHTS assay to identify small molecule agonists of the AP-1 signaling pathway (AID 1159526; calls by dose curve); details: ME-180 (cervical carcinoma) AP-1-bla reporter, beta-lactamase FRET ratio, 5 h; series mostly up to 76.8 µM
[10] = qHTS assay to identify small molecule agonists of the RXR signaling pathway - cell viability counter screen (AID 1159529); details: RXR-alpha-bla HEK293T viability, CellTiter-Glo, 16 h; series mostly up to 76.8 µM; also: nearly all actives have a fitted effect of over 50% in size; also: potency is read from the fitted curve at half-maximal effect
Procedure, shortened: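 Viability read-out for the RXR-alpha agonist qHTS: luminescent CellTiter-Glo signal after 30 min at RT. HEK 293T bla reporter cells, 2% charcoal-stripped FBS, 16 hr compound incubation; tetraoctyl ammonium bromide as cytotoxic control.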

[11] = qHTS assay to identify small molecule antagonists of the retinoic acid receptor (RAR) signaling pathway (AID 1159552; also: nearly all actives have a fitted effect of over 50% in size; also: potency is read from the fitted curve at half-maximal effect); details: C3RL4 RARE luciferase reporter, retinol-stimulated, 6 h; series mostly up to 92.4 µM
Procedure, shortened: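 Using a RARE-driven luciferase construct in C3RL4 cells, retinol at 1 uM final provided the agonist stimulus while compounds were co-applied. After 6 hours at 37 C, luminescence was recorded to flag inhibitors of retinol signaling.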

[12] = qHTS assay to identify small molecule agonists of the retinoic acid receptor (RAR) signaling pathway (AID 1159553); details: C3RL4 RARE luciferase reporter, agonist, 6 h; series mostly up to 73.3 µM; also: potency is read from the fitted curve at half-maximal effect
Procedure, shortened: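 RARE-luc C3RL4 cells; overnight attachment 37 C/5% CO2; compound (DMSO) 6 hr; luciferase reagent, 30 min RT; luminescence read-out.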

[13] = qHTS assay to identify small molecule antagonists of the estrogen related receptor (ERR) signaling pathway from Tox21 library - cell viability counter screen (AID 1224834); details: ERR reporter cells viability, CellTiter-Fluor, 17.5 h; series mostly up to 92.4 µM; also: nearly all actives have a fitted effect of over 30% in size; also: potency is read from the fitted curve at half-maximal effect
Procedure, shortened: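 Multiplexed viability counter screen in ERR cells: 17.5 h compound exposure at 37 C, CellTiter-Fluor added, 30 min at 37 C/5% CO2, fluorescence read.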

[14] = qHTS assay to identify small molecule antagonists of the retinoid acid receptor (RAR) signaling pathway - cell viability counter screen (AID 1159551); details: C3RL4 cells viability, ATP luminescence (CellTiter-Glo), 6 h; series mostly up to 92.4 µM; also: nearly all actives have a fitted effect of over 35% in size; also: potency is read from the fitted curve at half-maximal effect
Procedure, shortened: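 C3RL4 RARE-luciferase line; cpds + retinol 1 uM final, 6 h, 37 C/5% CO2; CellTiter-Glo ATP luminescence, 30 min RT.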

[15] = molecular target: Retinoic acid receptor RXR-alpha (Homo sapiens) (UniProt P19793); experiment: qHTS assay to identify small molecule agonists of the RXR signaling pathway (AID 1159527; calls by dose curve; also: nearly all actives have a fitted effect of over 35% in size; also: potency is read from the fitted curve at half-maximal effect); details: HEK293T RXRa-UAS-bla, beta-lactamase ratio, 16 h; series mostly up to 76.8 µM
Retinoic acid receptor RXR-alpha (Homo sapiens), sequence (P19793 whole entry, looked up): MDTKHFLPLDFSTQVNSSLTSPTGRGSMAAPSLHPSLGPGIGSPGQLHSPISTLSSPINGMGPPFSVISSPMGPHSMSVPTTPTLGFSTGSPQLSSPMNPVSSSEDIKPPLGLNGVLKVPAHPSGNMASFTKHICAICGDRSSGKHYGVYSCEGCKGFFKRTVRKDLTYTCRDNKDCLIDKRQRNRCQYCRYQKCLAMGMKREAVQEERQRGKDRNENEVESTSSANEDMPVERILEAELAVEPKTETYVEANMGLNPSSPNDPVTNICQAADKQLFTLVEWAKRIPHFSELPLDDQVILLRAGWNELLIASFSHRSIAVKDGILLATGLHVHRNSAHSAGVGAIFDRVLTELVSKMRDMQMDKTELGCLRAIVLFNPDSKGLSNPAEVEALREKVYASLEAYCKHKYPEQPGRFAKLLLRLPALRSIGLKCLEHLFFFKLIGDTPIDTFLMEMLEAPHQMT
Procedure, shortened: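 Fluorescence ratio readout (460 vs 530 nm) from GeneBLAzer RXR-alpha HEK 293T cells after 16 hr compound treatment; cells seeded 5 hr beforehand in low-serum, charcoal-stripped medium.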

[16] = qHTS assay to identify small molecule antagonists of the estrogen related receptor (ERR) signaling pathway (AID 1224819); details: ERR reporter cell line, luciferase inhibition; series mostly up to 46.1 µM
Procedure, shortened: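 Luminescence readout (One-Glo, 30 min, RT) of ERR cell line after 18 h compound exposure at 37 C; cells seeded 2,000/well, pre-incubated 6 h, compounds pinned from DMSO stocks.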

[17] = qHTS assay to identify small molecule agonists of the estrogen related receptor (ERR) signaling pathway (AID 1224820); details: ERR reporter cell line, luciferase agonist mode; series mostly up to 46.1 µM
Procedure, shortened: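 Following a 6 h settling period, 2,000 ERR cells per well receive DMSO-dissolved compounds by pin tool and incubate 18 h at 37 C; agonist activity is scored from One-Glo luminescence read 30 min post-addition.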

[18] = test system: estrogen-related receptor alpha (ERRalpha) with PGC-1alpha coactivator, human; experiment: qHTS assay to identify small molecule antagonists of the estrogen related receptor signaling pathway with the pleiotropic PPARgamma coactivator (PGC) (AID 1224821; calls by dose curve); details: ERR/PGC reporter cell line, luciferase, antagonist mode; series mostly up to 46.1 µM
Procedure, shortened: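 Screening used NTP's PGC/ERR cells, dosed via pin tool with compound in DMSO alongside positive and negative controls. After 18 h at 37 C, One-Glo reagent sat 30 min at room temperature before luminescence detection.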

[19] = qHTS assay to identify small molecule antagonists of the estrogen related receptor signaling pathway with the pleiotropic PPARgamma coactivator (PGC) cell viability counter screen (AID 1224822); details: ERR/PGC reporter cell line viability counter screen; series mostly up to 46.1 µM
Procedure, shortened: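 Fluorescence read-out of CellTiter-Fluor after 30 min at 37 C; PGC/ERR cells, 2,000 per well, had been exposed to DMSO-dissolved compounds for 17.5 h following a 6 h pre-incubation.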

[20] = qHTS assay to identify small molecule agonists of the estrogen related receptor signaling pathway with the pleiotropic PPARgamma coactivator (PGC) (AID 1224823); details: ERR/PGC reporter cell line, luciferase agonist mode; series mostly up to 46.1 µM
Procedure, shortened: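 In this quantitative high-throughput screen, an 18 h, 37 C treatment of PGC/ERR cells with compounds in DMSO preceded a One-Glo luminescence read taken after 30 min at room temperature.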

Measured: Potency

CCOc1cc(OCC)c(C(=O)CCC(=O)O)cc1OCC
not listed: [14] | [15] | [16] | [17] | [18] | [19] | [20]
inactive: all other assays above

CCCCCCCCCC=O
inactive: [1] | [3] | [4] | [5] | [6] | [7] | [8] | [9] | [10] | [14] | [13]

O=C(c1ccc(O)cc1)c1ccc(O)cc1
not listed: [14] | [15] | [16] | [17] | [18] | [19] | [20]
inactive: all other assays above

CCCCCCCCCO
not listed: [9] | [15] | [16] | [17] | [18] | [19] | [20]
inactive: all other assays above

Cc1c(Cn2ccnc2)c2ccccc2n1CCC(=O)O
not listed: [9] | [11] | [12] | [16] | [17] | [18] | [19] | [20]
inactive: all other assays above

O=C(O)[C@@H]1[C@H]2C[C@H]3c4[nH]c5ccccc5c4CCN3C[C@@H]2CC[C@@H]1O
not listed: [9] | [11] | [14] | [16] | [17] | [18] | [19] | [20]
inactive: all other assays above

CN1CCC[C@@H]1c1cccnc1
inactive: [1] | [3] | [4] | [5] | [6] | [7] | [8] | [15] | [10] | [14] | [13]

CC(C)c1ccccc1C(C)C
inactive: [1] | [2] | [3] | [4] | [5] | [6] | [7] | [8] | [15] | [10] | [13]

ClC(Cl)(Cl)c1ccc(C(Cl)(Cl)Cl)cc1
not listed: [9] | [15] | [16] | [17] | [18] | [19] | [20]
inactive: all other assays above

CCOC(=O)[C@H](CCc1ccccc1)N[C@H]1CCc2ccccc2N(CC(=O)O)C1=O
active: [1] 21.1 µM | [2] 21.3 µM | [4] 21.3 µM | [11] 29.8 µM | [13] 26.6 µM
inactive: [3] | [5] | [6] | [7] | [8] | [15] | [14]

CCN(CC)CCNC(C(=O)OCCC(C)C)c1ccccc1 (stereo unspecified)
inactive: [1] | [2] | [3] | [4] | [5] | [6] | [7] | [8] | [15] | [14]

CCCCC(CC)COCCCN (stereo unspecified)
not listed: [9] | [10] | [15] | [16] | [17] | [18] | [19] | [20]
inactive: all other assays above

O=C(CC(=O)c1ccccc1)c1ccccc1
active: [12] 8.27 µM
inactive: [3] | [4] | [5] | [6] | [7] | [8] | [14]

CC1(C)CCC(C)(C)c2cc(NC(=O)c3ccc(C(=O)O)cc3)ccc21
active: [7] 26.6 µM
inactive: [1] | [2] | [3] | [4] | [5] | [6] | [8] | [10] | [14] | [13]

O=C(O)C1CCC(C(=O)O)CC1 (stereo unspecified)
active: [15] 5.48 µM
not listed: [9] | [11] | [16] | [17] | [18] | [19] | [20]
inactive: all other assays above

CCN(CC)C(C)CN1c2ccccc2Sc2ccccc21 (stereo unspecified)
not listed: [9] | [14] | [16] | [17] | [18] | [19] | [20]
inactive: all other assays above

NC(N)=N/N=C/c1c(Cl)cccc1Cl
not listed: [9] | [13] | [14] | [15]
inactive: all other assays above

NC(N)=NN=C(/C=C/c1ccc([N+](=O)[O-])o1)/C=C/c1ccc([N+](=O)[O-])o1
active: [2] 10.7 µM | [3] 13.4 µM | [6] 2.11 µM | [7] 7.5 µM | [8] 21.3 µM | [10] 8.49 µM | [14] 13.3 µM | [11] 7.5 µM | [13] 2.98 µM
inactive: [4] | [5]

CN1CCC(=C2c3ccccc3CCc3sccc32)CC1
inactive: [1] | [3] | [4] | [5] | [6] | [7] | [8] | [15] | [14]

CN1CCC(=C2c3ccccc3C=Cc3ccccc32)CC1
not listed: [9] | [11] | [19]
inactive: all other assays above
